High-throughput results: PubChem BioAssay, National Center for Advancing Translational Sciences (NCATS)
Shown are actives, neighbours in structure and some others; about 21% of the full set was active somewhere.
Pf growth 48h: P. falciparum growth inhibition at 48 hours (one generation); P. falciparum luciferase growth in erythrocytes, 48 h; Potency, µM (highest dose often 28.7 µM), inactives show at the highest dose activity change, negative = inhibition, actives largely listed as inhibitors; actives 5.9% (n = 310,000); further: potency means the concentration at half of the fitted maximal effect; on the % scale 0 is the no-effect control and ±100 the full control effect
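Cell-based growth assay: transgenic P. falciparum expressing firefly luciferase, cultured in red cells within RPMI 1640 containing 0.5% w/v Albumax, 24 mM bicarbonate and gentamycin. A drop in luciferase activity indicates inhibition.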
Cycloheximide cs: affects cycloheximide protein synthesis inhibition readout, counter-screen. AID 2314. max response, %. actives 12% (n = 300,000). cell reporter, cycloheximide protein synthesis inhibition counterscreen; in the data active means max response mostly above about 13%, no sharp cut-off; inactive means mostly below about 14%; further: read at 38.3 µM for the half of the compounds with a filed dose; 0% is about no effect
Shiga toxin inh: blocks Shiga toxin action in Vero cells | Vero cells, Shiga toxin protein synthesis inhibition reporter | inhibition, % at 38.7 µM | actives 9.2% (n = 290,000); in the data active means inhibition mostly above about 28%, no sharp cut-off; inactive means mostly below about 43%; further: 0% is about no effect
HCV inhibitor: blocks hepatitis C virus; Huh7.5.1 HCVcc-Cre infection, luciferase reporter, 44 h; Potency, µM (titrated, usually from 41.8 µM), inactives show top-dose activity change, negative = inhibition, hits mostly inhibitors; actives 3.4% (n = 340,000); AID 651820; further: potency means the concentration at half of the fitted maximal effect; on the % scale 0 is the no-effect control and ±100 the full control effect
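HCVcc-Cre virus at an moi near 0.5 was added right after compound to cells cultured 4 h from seeding (1,000 cells/well). Luciferase activity was determined 44 h later, 15 min after substrate addition at RT.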
Pf growth 96h: P. falciparum growth inhibition at 96 hour, primary screen for plastid delayed-death inhibitors. P. falciparum luciferase reporter growth, 96 h. Potency, µM (series often up to 28.7 µM), for the others: top-dose activity change, negative = inhibition, usual class: inhibitors. actives 6.9% (n = 320,000); further: potency means the concentration at half of the fitted maximal effect; on the % scale 0 is the no-effect control and ±100 the full control effect
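Infected RBCs, 2% Hct / 0.05% parasitemia final; luciferase-reporter P. falciparum; cpd 96 h, 37 C, 5% CO2; luciferase detection reagent; luminescence.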
HCMV antiviral: inhibitors of human cytomegalovirus. HFF cells, HCMV-luciferase reporter, 72 h; stronger effect = lower value. activity change, negative = inhibition, % at 57.5 µM. actives 4.5% (n = 410,000); in the data active means activity change below about -60%; inconclusive means no clear call, values can overlap the other calls; inactive means above about -39%; further: on the % scale 0 is the no-effect control and ±100 the full control effect
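After 16 h attachment at 37C, HFF cells received test compound and HCMV-luciferase (1 PFU/cell); reporter luminescence read 72 h later, data normalized against buffer-only and known inhibitor Salinomycin.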
Active calls of the source: *; i = inactive; ? = inconclusive; · = not tested or not shown; + = active, no number; ! = a repeat was not active; [ ] = another dose, or the depositor's remark. Unless noted, the call rests on the fitted dose curve; in most records, active means well fitted inhibition curve with a large enough effect; inconclusive means small, poorly fitted or top-dose-only effect, or another doubt; inactive means no such curve, though single readings can be large or run the other way.

SMILES | Pf growth 48h | Cycloheximide cs | Shiga toxin inh | HCV inhibitor | Pf growth 96h | HCMV antiviral
Cc1ccsc1C(=O)OCc1csc(-c2ccccc2)n1 | 268.8% | 25.8* | 102.3* | -7.2% | · | 105.8
Cc1cc(C)c2cc(CN(CCCN(C)C)C(=S)NCc3ccccc3)c(=O)[nH]c2c1 | ? | -4.0 | -8.9 | 10µM* | ? | -17.4
COc1ccc(CN2CCN(CCSc3ccc(C)cc3)CC2)c(OC)c1OC | 0.7% | -0.9 | -3.2 | 14.1µM* | 13.4% | 26.1
Cc1cccc(-n2ncc3c(N4CCN(CCO)CC4)ncnc32)c1 | · | · | · | · | · | 86.5
O=C1CCN(CCc2ccccc2)CCN1CCSc1ccc(Br)cc1 | 58.7% | 2.0 | -4.6 | -2.6% | 67.7% | -2.0
O=C(Nc1ccc2c(c1)OCCO2)N1CCOCC1 | 396.9% | 25.3 | 54.0 | -12.1% | i | 97.7
Cc1cccc(-n2ncc3c(N4CCN(c5ccccc5)CC4)ncnc32)c1 | · | · | · | · | · | +
C=CC[n+]1c(-c2ccccc2)csc1NC(C)(C)C | 10.4µM* | -1.8 | -6.1 | 5.1% | 14.7µM* | -9.1
Cn1cc(C(=O)NCCc2ccc(Cl)cc2)c(=O)c2cc(S(=O)(=O)N3CCCCC3)ccc21 | · | · | · | · | · | 0.3
COc1ccc2c3c([nH]c2c1)[C@H](CO)N(C(=O)C1CCCC1)CC31CCN(C(=O)c2ccncc2)CC1 | · | · | · | · | · | -17.9
CCc1ccc(NC(=O)c2cc3sc(Cl)cc3n2C)cc1 | · | · | · | · | · | 56.3
O=C(CSc1nc2ncc(Cl)cc2[nH]1)c1ccc2c(c1)OCO2 | ? | -1.7 | 5.9 | 2.0% | 36.5% | 7.2
O=C(Nc1nc2c(s1)CCc1ccccc1-2)c1ccco1 | ? | 49.9* | 81.2* | 31.6µM* | ? | 112.2
Cc1ccc(/C=N/NC(=O)Cn2nnc(N)n2)cc1 | -2.6% | -1.9 | -3.6 | 18.2% | 34.6% | -33.3
Cc1ccc(-c2csc(N3CCN(c4cc5c(cc4Cl)nc(C)n5CCN4CCCCC4)CC3)n2)cc1 | ? | -1.2 | 1.9 | ? | 2.08µM* | -34.0
CSCC[C@H](NC(=O)Nc1ccc(Oc2ccccc2)cc1)C(=O)O | 118.7% | 4.7 | 13.4 | -0.9% | ? | -5.1
CCC(SC1=NCCS1)C(=O)Nc1nnc(-c2ccccc2OC)s1 (stereo not given) | 10.4% | 4.4 | 36.1 | 13.0% | -25.7% | -97.3*
CC(=O)Nc1cccc(-n2nnc(SCC(=O)c3ccccc3)n2)c1 | 153.8% | 49.0* | 61.4* | ? | 101.3% | 60.8
COC1(OC)C(/C=C/c2ccc(Cl)cc2)C(C#N)(C#N)C1(OC)OC (stereo not given) | ? | 19.3* | 40.6* | ? | ? | 12.7
CSc1nnc(CCCCCCCCc2nnc(SC)o2)o1 | ? | -3.7 | -6.8 | 6.9% | 13.1µM* | -3.5
CCc1ccc2nc(SCC(=O)N3CCCCC3)c(C#N)cc2c1 | · | · | · | ? | · | 0.6
CC(C)(C)n1nnnc1C(c1cccnc1)N1CCN(C2CCCCC2)CC1 (stereo not given) | 12.1% | -2.3 | -15.7 | 9.2% | -2.3% | 34.9
COc1cc2c(OC)cccc2cc1C(=O)O | 4.8% | -2.3 | -9.5 | 22.7% | · | ?
CC(CCc1ccccc1)NC(=O)CSc1n[nH]c(-c2ccc(F)cc2)n1 (stereo not given) | · | · | · | · | · | -64.8*
CC(C)(C)N(CC#CCC1(O)c2ccccc2-c2ccccc21)CCO | ? | -1.5 | 18.6 | 8.3% | 11.7µM* | ?
SMILES | Pf growth 48h | Cycloheximide cs | Shiga toxin inh | HCV inhibitor | Pf growth 96h | HCMV antiviral
Cc1ccc(-c2nc(C=Nc3ccc(O)cc3)c(O)o2)cc1 | ? | 43.9* | 124.9* | ? | 12.3% | ?
COc1ccc(CCNC(=O)CCS(=O)(=O)c2cc(Br)cc3c2N(C(C)=O)CC3)cc1OC | · | · | · | · | · | -1.2
COc1ccc(Cl)cc1S(=O)(=O)NC(C)C(=O)NCc1cccnc1 (stereo not given) | 28.0% | -3.7 | -18.2 | 23.9% | 0.0% | 0.3
Cc1ccccc1C(O)c1nnc(Nc2ccc(Oc3ccccc3)cc2)s1 (stereo not given) | · | · | · | · | · | -2.4
Cc1cc(C)cc(-n2c(C)cc(/C=N/NC(=O)CN(c3c(C)cccc3C)S(C)(=O)=O)c2C)c1 | ? | 7.3 | -15.0 | -3.5% | · | 27.8
Cc1ccccc1-c1nc(CN2CCC(C(=O)NCc3ccc(F)cc3)CC2)c(C)o1 | · | · | · | · | · | 1.8
NC(c1csc(NC(=O)Nc2cccc(Cl)c2)n1)c1ccccc1Cl (stereo not given) | · | · | · | · | · | -75.8*
COc1cc(CNC(C)c2ccccc2)cc(Cl)c1OCC(=O)Nc1ccccc1 (stereo not given) | 11.7µM* | 0.9 | 10.6 | 11.2µM* | ? | -39.4
COc1ccc(SCCN2CCN(CCc3ccccc3)CCC2=O)cc1 | · | 14.7 | -0.5 | · | · | ·
Cc1cccc(C)c1OCCn1c(CCNC(=O)C2CCCCC2)nc2ccccc21 | · | -3.2 | 1.7 | · | · | 60.3
CC(C)c1ccc(NC(=S)NCc2cccs2)cc1 | · | 21.3 | 30.7 | ? | ? | -12.1
CC(=O)Nc1cccc(OCCCNC(=O)C2CCC2)c1 | -16.7% | 6.6 | 11.9 | -1.4% | -2.2% | -28.0
CC(=O)Cn1c(CN2CCN(C(=O)c3ccco3)CC2)nc2c1c(=O)n(C)c(=O)n2C | -14.4% | -1.5 | 1.3 | 6.6% | 5.8% | ?
CC1=C(CO)C(=O)OC([C@@H](C)C2CC[C@H]3C4C[C@H]5O[C@]56[C@@H](O)C=CC(=O)[C@]6(C)C4CC[C@]23C)C1 (stereo not given in full) | 8.28µM* | -8.7 | -8.6 | ? | 10.3% | -106.5*
COc1ccc(-c2cc(=O)c3cccc(CC(=O)O)c3o2)cc1 | · | · | · | · | · | 6.6
COc1ccc(C(=S)Nc2ccc(C)cc2)cc1 | 119.8% | 51.3* | 79.2* | 19.2% | i | 25.2
CC(=O)Nc1ccc(OC(=O)N(C)c2ccccc2)cc1 | 36.1% | 12.6 | 20.4 | 12.6% | 12.8% | -32.8
Brc1ccc2c(c1)CN1CCCC1=N2 | 10.4µM* | -3.4 | -12.2 | ? | ? | 152.8
Cc1cc(C)cc(NC(=O)CN2C(=O)c3ccccc3Sc3ccc(C(=O)N4CCCC4)cc32)c1 | · | · | · | · | · | 17.2
O=C(Nc1ccc2c(c1)OCO2)N1CCN(c2ncccn2)CC1 | 19.7% | 35.1* | 83.5* | 1.4% | 145.9% | 13.0
COc1ccc(OCc2cc(C(=O)NC(C)Cc3cnccn3)no2)c(Cl)c1 (stereo not given) | -3.4% | 31.1* | 71.7* | -22.8% | ? | -25.8
COc1cc2ncnc(NCc3ccccc3)c2cc1OC | ? | -3.9 | -7.4 | -12.4% | ? | -19.5
